For 36 sequences, binding signal results are on record in paper PMC5700166.

Experiment [1] has as its target T1, GST-Nv-NF-kB (Ser allele) (Nematostella vectensis, UniProt A7UNT2 2-411).
T1 sequence: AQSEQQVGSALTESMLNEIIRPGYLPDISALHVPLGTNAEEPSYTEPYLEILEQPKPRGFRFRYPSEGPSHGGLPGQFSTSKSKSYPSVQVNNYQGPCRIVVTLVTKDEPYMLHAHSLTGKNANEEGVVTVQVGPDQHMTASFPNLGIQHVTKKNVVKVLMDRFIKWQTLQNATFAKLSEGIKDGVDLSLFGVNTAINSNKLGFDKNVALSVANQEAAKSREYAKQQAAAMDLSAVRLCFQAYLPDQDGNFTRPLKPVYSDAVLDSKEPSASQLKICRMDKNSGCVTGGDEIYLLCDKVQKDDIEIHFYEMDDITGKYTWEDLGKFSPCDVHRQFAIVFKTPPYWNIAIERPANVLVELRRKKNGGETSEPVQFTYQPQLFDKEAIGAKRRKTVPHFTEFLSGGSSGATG
Description: protein-binding microarray (PBM); PBM: ~300 nM protein, 6 mM HEPES pH 7.8, 80 mM KCl, 0.5 mM EDTA, 0.5 mM EGTA, 6% glycerol, 35 ng/ul poly-dIdC, 1% milk, 1 h, room temperature; Ap Aiptasia and Nv Nematostella (sea anemones) / Co Capsaspora / Aq Amphimedon (sponge) / Dm Drosophila / Hu human; RHD is the Rel homology domain; high values mean tight binding. The conditions noted are these: dsDNA, one strand shown.

The target in experiment [2] is GST-Hu-p50 (Homo sapiens, UniProt P19838 7-356). Described as above. Conditions: dsDNA, one strand shown.
GST-Hu-p50, sequence (P19838 7-356): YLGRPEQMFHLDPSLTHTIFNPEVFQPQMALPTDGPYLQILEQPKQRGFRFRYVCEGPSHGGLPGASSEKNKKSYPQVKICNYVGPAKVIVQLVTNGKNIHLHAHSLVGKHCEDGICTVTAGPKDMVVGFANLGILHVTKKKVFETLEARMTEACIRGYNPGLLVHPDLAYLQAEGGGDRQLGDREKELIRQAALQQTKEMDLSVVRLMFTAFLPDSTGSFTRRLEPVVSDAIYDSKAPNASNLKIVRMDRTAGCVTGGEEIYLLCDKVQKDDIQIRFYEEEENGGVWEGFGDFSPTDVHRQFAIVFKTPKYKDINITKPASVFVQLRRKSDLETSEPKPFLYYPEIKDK

Take “CCGATTAACATCAGGGAATTGTATGATGTTAATCGGGTCTTGATTCGCTTGACGCTGCTG”: the binding signal came out at 4.84 z-score in experiment [1] and 3.41 z-score in experiment [2].
Regarding “CCGATTAACATCAGGGAATGACCTGATGTTAATCGGGTCTTGATTCGCTTGACGCTGCTG”, the binding signal in experiment [1] came out at 1.65 z-score; in experiment [2], 2.08 z-score.
“CCGATTAACATCAACGGGAATTCTGATGTTAATCGGGTCTTGATTCGCTTGACGCTGCTG”: the values for the binding signal in experiment [1] and in experiment [2] were 5.37 z-score and 3.82 z-score, respectively.
“CCGATTAACATCAGGGGGTCACCTGATGTTAATCGGGTCTTGATTCGCTTGACGCTGCTG”: the binding signal came to 2.36 z-score in experiment [1] and 2.9 z-score in experiment [2].
In the case of “CCGATTAACATCAGGGAGTTACCTGATGTTAATCGGGTCTTGATTCGCTTGACGCTGCTG”, the figures for the binding signal in experiment [1] and in experiment [2] were 3.21 z-score and 3.85 z-score, respectively.
Consider “CCGATTAACATCAACTAATTCCCTGATGTTAATCGGGTCTTGATTCGCTTGACGCTGCTG”, for which the binding signal stood at 4.35 z-score in experiment [1] and 2.11 z-score in experiment [2].
As to “CCGATTAACATCAAGGGATCCCCTGATGTTAATCGGGTCTTGATTCGCTTGACGCTGCTG”, the binding signal is 6.37 z-score in experiment [1] and 5.23 z-score in experiment [2].
In the same order, the values of “CCGATTAACATCAGGGGAGGTACTGATGTTAATCGGGTCTTGATTCGCTTGACGCTGCTG” are 4.46 z-score and 3.17 z-score.
As to “CCGATTAACATCAAAATTCCCAATGATGTTAATCGGGTCTTGATTCGCTTGACGCTGCTG”, the binding signal in experiment [1] came out at 4.95 z-score; in experiment [2] it was 4.21 z-score.
In the same order, the values of “CCGATTAACATCATCCCCGTGTCTGATGTTAATCGGGTCTTGATTCGCTTGACGCTGCTG” are 2.84 z-score and 2.68 z-score.
With “CCGATTAACATCAGGGAATTCACTGATGTTAATCGGGTCTTGATTCGCTTGACGCTGCTG”, the binding signal in experiment [1] came to 4.73 z-score; in experiment [2], 4.11 z-score.
In the same order, the values of “CCGATTAACATCACGGGACTTCCTGATGTTAATCGGGTCTTGATTCGCTTGACGCTGCTG” are 4.98 z-score and 4.6 z-score.
In the same order, the values of “CCGATTAACATCAGGAACCTCCCTGATGTTAATCGGGTCTTGATTCGCTTGACGCTGCTG” are 1.05 z-score and 1.22 z-score.
In the same order, the values of “CCGATTAACATCACGGAATTACCTGATGTTAATCGGGTCTTGATTCGCTTGACGCTGCTG” are 3.86 z-score and 2.38 z-score.
As to “CCGATTAACATCAAATTTTCCCATGATGTTAATCGGGTCTTGATTCGCTTGACGCTGCTG”, the values for the binding signal in experiment [1] and in experiment [2] were 6.42 z-score and 4.19 z-score, respectively.
Take “CCGATTAACATCAAGGAAAACCCTGATGTTAATCGGGTCTTGATTCGCTTGACGCTGCTG”: the binding signal in experiment [1] came out at 1.6 z-score; in experiment [2], 2.22 z-score.
In the same order, the values of “CCGATTAACATCAGGAGTCCCCATGATGTTAATCGGGTCTTGATTCGCTTGACGCTGCTG” are 4.11 z-score and 4.86 z-score.
For the sequence “CCGATTAACATCAAAAATCACCCTGATGTTAATCGGGTCTTGATTCGCTTGACGCTGCTG”, the binding signal was found to be 3.82 z-score in experiment [1] and 4.76 z-score in experiment [2].
For the sequence “CCGATTAACATCAGACCTCCCCCTGATGTTAATCGGGTCTTGATTCGCTTGACGCTGCTG”, the binding signal in experiment [1] stood at 4.4 z-score; in experiment [2] it was 3.87 z-score.
For “CCGATTAACATCACGGGGTTCCCTGATGTTAATCGGGTCTTGATTCGCTTGACGCTGCTG”, the binding signal in experiment [1] was 1.48 z-score; in experiment [2] it was 2.59 z-score.
In the same order, the values of “CCGATTAACATCAGGGGAGTACATGATGTTAATCGGGTCTTGATTCGCTTGACGCTGCTG” are 3.51 z-score and 2.47 z-score.
Regarding “CCGATTAACATCAATATTTACCCTGATGTTAATCGGGTCTTGATTCGCTTGACGCTGCTG”, the binding signal stood at 5.12 z-score in experiment [1] and 3.16 z-score in experiment [2].
Take “CCGATTAACATCAAAAAATGCCCTGATGTTAATCGGGTCTTGATTCGCTTGACGCTGCTG”: the figures for the binding signal in experiment [1] and in experiment [2] were 1.9 z-score and 3.14 z-score, respectively.
Consider “CCGATTAACATCAAAAATCCCATTGATGTTAATCGGGTCTTGATTCGCTTGACGCTGCTG”, for which the results for the binding signal in experiment [1] and in experiment [2] were 1.88 z-score and 3.48 z-score, respectively.
“CCGATTAACATCAGGCCACCCCCTGATGTTAATCGGGTCTTGATTCGCTTGACGCTGCTG”: the binding signal came out at 2.48 z-score in experiment [1] and 3.82 z-score in experiment [2].
On to “CCGATTAACATCAGGGAATTCGATGATGTTAATCGGGTCTTGATTCGCTTGACGCTGCTG”, for which the figures for the binding signal in experiment [1] and in experiment [2] were 4.38 z-score and 2.58 z-score, respectively.
In the same order, the values of “CCGATTAACATCAAGAGTTTCCCTGATGTTAATCGGGTCTTGATTCGCTTGACGCTGCTG” are 4.9 z-score and 3.64 z-score.
In the same order, the values of “CCGATTAACATCAAAGAAATCCCTGATGTTAATCGGGTCTTGATTCGCTTGACGCTGCTG” are 4.02 z-score and 3.77 z-score.
In the same order, the values of “CCGATTAACATCAGACTTCCCCATGATGTTAATCGGGTCTTGATTCGCTTGACGCTGCTG” are 6.11 z-score and 4.73 z-score.
Turning to “CCGATTAACATCAGGGAATTCCATGATGTTAATCGGGTCTTGATTCGCTTGACGCTGCTG”, the binding signal in experiment [1] worked out at 5.22 z-score; in experiment [2], 4.7 z-score.
On to “CCGATTAACATCACGGGAAGTCCTGATGTTAATCGGGTCTTGATTCGCTTGACGCTGCTG”, for which the values for the binding signal in experiment [1] and in experiment [2] were 1.71 z-score and 1.59 z-score, respectively.
In the same order, the values of “CCGATTAACATCAGGGGTTTAACTGATGTTAATCGGGTCTTGATTCGCTTGACGCTGCTG” are 1.69 z-score and 3.05 z-score.
In the same order, the values of “CCGATTAACATCAGAATTCCCACTGATGTTAATCGGGTCTTGATTCGCTTGACGCTGCTG” are 3.68 z-score and 3.3 z-score.
Turning to “CCGATTAACATCAAACAATTCCCTGATGTTAATCGGGTCTTGATTCGCTTGACGCTGCTG”, the figures for the binding signal in experiment [1] and in experiment [2] were 5.01 z-score and 3.72 z-score, respectively.
As to “CCGATTAACATCAGGGAAGTCCATGATGTTAATCGGGTCTTGATTCGCTTGACGCTGCTG”, the binding signal in experiment [1] worked out at 1.93 z-score; in experiment [2], 1.11 z-score.
In the same order, the values of “CCGATTAACATCAGGGGGTAGGATGATGTTAATCGGGTCTTGATTCGCTTGACGCTGCTG” are 3.54 z-score and 2.97 z-score.
